These results are taken from the supplement of paper PMC9588786.

The structures appear in SMILES notation. Where a name gives a salt, the structure may show the parent alone. ± gives the standard deviation of the averaged measurements.
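Note: viability read as CCK-8 absorbance at 450 nm in cells co-exposed to the GPX4 inhibitor RSL3, relative to a 0.01% DMSO vehicle control.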

For this assay, the system named is HT-1080. The experiment in a line: relative cell viability with RSL3 co-treatment (fraction of control); higher = stronger protection from RSL3-induced ferroptosis (higher viability). Particulars: 10 µM.
As for `CN(C)CCOc1ccc(-c2nc(-c3ccncc3)c(-c3ccc4c(c3)CC/C4=N\O)[nH]2)cc1`, the relative cell viability amounted to 0.833 ± 0.1.

Turning to `CC(C)CC(=O)Nc1n[nH]c2c1CN(C(=O)C1CCN(C)CC1)C2(C)C`, the relative cell viability amounted to 0.78 ± 0.069. With `C[C@@H]1COCCN1c1cc(C2([S@](C)(=N)=O)CC2)nc(-c2cc[nH]c3nccc2-3)n1` the figure was 0.777 ± 0.06; with `CCN(CC)CCNC(=O)c1c(C)[nH]c(/C=C2\C(=O)Nc3ccc(F)cc32)c1C` [Sunitinib Malate], 0.543 ± 0.099; with `CCc1ccc(/C=C2/SC(=S)NC2=O)cc1`, 0.62 ± 0.087.

In the case of `COc1cc2ncnc(Nc3cccc(Cl)c3)c2cc1OC` [AG-1478 (Tyrphostin AG-1478)], the relative cell viability amounted to 0.68 ± 0.2. As to `CC(C)(CCCCCC(O)CCCCCC(C)(C)C(=O)O)C(=O)O`, the relative cell viability was determined as 0.843 ± 0.078.

With `COc1ccc2c(Oc3ccc(NC(=O)c4c(C)n(CC(C)(C)O)n(-c5ccccc5)c4=O)nc3)ccnc2c1`, the relative cell viability turned out to be 0.76 ± 0.052.

Regarding `CN1CC[C@H](c2c(O)cc(O)c3c(=O)cc(-c4ccccc4Cl)oc23)[C@H](O)C1` [Flavopiridol (Alvocidib)], the relative cell viability is 0.49 ± 0.13. With `O=C(NC[C@H](O)CO)c1ccncc1Nc1ccc(I)cc1F` the figure was 0.803 ± 0.076; with `CNC(=O)CN1CCC(Oc2cc3c(Nc4cccc(Cl)c4F)ncnc3cc2OC)CC1` [Sapitinib (AZD8931)], 0.56 ± 0.095. With `CC(C)(C)c1cnc(CSc2cnc(NC(=O)C3CCNCC3)s2)o1` the figure was 0.573 ± 0.05; with `Nc1ccc(C(=O)Nc2cccc(-c3nc(N4CCOCC4)c4oc5ncccc5c4n3)c2)cn1`, 0.303 ± 0.067. With `CC(C)Nc1cc(-c2c[nH]c(C(=O)N[C@H](CO)c3cccc(Cl)c3)c2)c(Cl)cn1` the figure was 0.753 ± 0.076; with `N=C(N)NC(=N)NCCc1ccccc1` [Phenformin HCl], 0.877 ± 0.042; with `Nc1nccc(Oc2ccc(NC(=O)c3c[nH]cc(-c4ccc(F)cc4)c3=O)cc2F)c1Cl`, 0.57 ± 0.036. Consider `COc1cc(Nc2ncc(F)c(Nc3ccc4c(n3)NC(=O)C(C)(C)O4)n2)cc(OC)c1OC`, for which the relative cell viability stood at 0.88 ± 0.095. Take `CN1CCN(S(=O)(=O)c2ccc(-c3cnc(N)c(C(=O)Nc4cccnc4)n3)cc2)CC1`: the relative cell viability was found to be 0.56 ± 0.087. Under `CC(=O)Nc1cccc(-n2c(=O)n(C3CC3)c(=O)c3c(Nc4ccc(I)cc4F)n(C)c(=O)c(C)c32)c1` stands 0.78 ± 0.052; under `Oc1cccc(-c2nc(N3CCOCC3)c3oc4ncccc4c3n2)c1`, 0.75 ± 0.044. In the case of `O=c1sn(-c2cccc3ccccc23)c(=O)n1Cc1ccccc1` [Tideglusib], the relative cell viability was 0.74 ± 0.035. With `O=C(Nc1cccnc1)c1cc(-c2ccnc(F)c2)ccc1OCc1ccccc1` the figure was 0.627 ± 0.06. Under `COc1cc2nccc(Oc3ccc(NC(=O)NC4CC4)c(Cl)c3)c2cc1C(N)=O` [Lenvatinib (E7080)] stands 0.56 ± 0.12. On to `O=C1Nc2ccccc2/C1=C1/Nc2ccccc2C1=O` [Indirubin], for which the relative cell viability was 0.75 ± 0.066. With `Oc1c(F)cc(-c2cnccc2-c2ccc(N3CCOCC3)cc2)cc1F` the figure was 0.757 ± 0.072; with `CN1CCN(c2nc(C3=C(c4c[nH]c5ccccc45)C(=O)NC3=O)c3ccccc3n2)CC1` [Sotrastaurin], 0.903 ± 0.042; with `COc1ccc(-c2cc3c(C)nc(N)nc3n([C@H]3CC[C@H](OCCO)CC3)c2=O)cn1`, 0.597 ± 0.16. With `Cc1cc2c(F)c(Oc3ncnn4cc(OC[C@@H](C)OC(=O)[C@H](C)N)c(C)c34)ccc2[nH]1` the figure was 0.653 ± 0.095; with `Cn1c(=O)c(F)c(Nc2ccc(I)cc2F)c2c(=O)n(C[C@@H](O)CO)cnc21`, 0.71 ± 0.017. Take `CCCCCCCCc1ccc(CCC(N)(CO)CO)cc1` [Fingolimod (FTY720) HCl]: the relative cell viability came out at 0.253 ± 0.1. With `N#CC[C@H](C1CCCC1)n1cc(-c2ncnc3[nH]ccc23)cn1` the figure was 0.897 ± 0.083; with `O=C1NCCc2[nH]c(-c3ccncc3)cc21`, 0.69 ± 0.04; with `Cc1c[nH]c2nc(Nc3ccc(N4CCN(C)CC4)c(F)c3)nc(-c3cccc(CC#N)c3)c12`, 0.123 ± 0.1. Under `CNC(=O)c1cc(Oc2ccc(NC(=O)Nc3ccc(Cl)c(C(F)(F)F)c3)cc2)ccn1` [Sorafenib] stands 0.693 ± 0.14.

Turning to `C=CC(=O)Nc1cccc(Oc2nc(Nc3ccc(N4CCN(C)CC4)cc3OC)ncc2Cl)c1`, the relative cell viability came to 0.927 ± 0.04.

Regarding `COc1cc2ncnc(Nc3ccc(F)c(Cl)c3)c2cc1NC(=O)/C=C/CN1CCCCC1`, the relative cell viability was 0.61 ± 0.046. As to `O=c1cc(-c2ccccc2)oc2c(O)c(O)ccc12` [7,8-Dihydroxyflavone], the relative cell viability turned out to be 0.713 ± 0.011. Regarding `Cn1c(Nc2ccc(C(F)(F)F)cc2)nc2cc(Oc3ccnc(-c4ncc(C(F)(F)F)[nH]4)c3)ccc21`, the relative cell viability came out at 0.593 ± 0.091. Under `CC(C)CC(NC(=O)C(Cc1ccccc1)NC(=O)C(CCC(N)=O)NC(=O)C(Cc1ccc(O)cc1)NC(=O)C(C)NC(=O)CNC(=O)C(CCCCN)NC(=O)C(Cc1c[nH]c2ccccc12)NC(=O)C(NC(=O)C(Cc1c[nH]c2ccccc12)NC(=O)C(CCCCN)NC(=O)CNC(=O)C(CC(N)=O)NC(=O)C(CCC(=O)O)NC(=O)C(Cc1c[nH]c2ccccc12)NC(=O)C(NC(=O)C(Cc1c[nH]c2ccccc12)NC(=O)C(CO)NC(=O)CNC(=O)C1CCCN1C(=O)C(Cc1c[nH]c2ccccc12)NC(=O)C(CCC(N)=O)NC(=O)C(Cc1ccccc1)NC(=O)CNC(=O)C(N)Cc1c[nH]cn1)C(C)O)C(C)O)C(=O)NC(CCCCN)C(=O)NCC(=O)NCC(=O)NCC(=O)NCC(=O)NC(CO)C(=O)NC(CCCNC(=N)N)C(=O)NC(CCCNC(=N)N)C(=O)NC(CCCNC(=N)N)C(=O)NC(CCCNC(=N)N)C(=O)NC(CCCNC(=N)N)C(=O)NC(CCCNC(=N)N)C(=O)NC(CCCNC(=N)N)C(=O)NC(CCCNC(=N)N)C(=O)NC(CCCNC(=N)N)C(=O)O` (centres undefined) stands 0.7133 ± 0.0058.
